The source of these data is PubChem BioAssay (NCATS).

Results filed as inconclusive are left out. A number with no mark means an inactive call. Calls of active or inactive are those of the source. The call rests on the fitted dose curve; in most records, active means well fitted curve in the direction sought with a large enough effect; inconclusive means small, poorly fitted or top-dose-only effect, or another doubt; inactive means no such curve, though single readings can be large; an effect the other way counts as inactive or inconclusive.

Experiment [1] has as its target Cellular tumor antigen p53 (Homo sapiens) (UniProt P04637). Kind of experiment: Primary qHTS for small molecule compounds that upregulate eGFP-tagged delta133p53alpha (in N-terminal) cells. (AID 2060322). Further: nearly all actives have a fitted effect of over 75% in size. Further: potency means the concentration at half of the fitted maximal effect.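 On activation: cells pre-induced with doxycycline then dosed without doxycycline; series mostly up to about 56 µM; 0% = DMSO vehicle and 100% = reference activator.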 Conditions: NCI-H358 eGFP-delta133p53alpha fluorescence, 24 h; activation: stronger effect = higher value. The gist of the method: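 NCI-H358 cells pre-induced 24 h with 10 ng/ml doxycycline for eGFP-delta133p53alpha, plated dox-free and exposed 24 h at 37C to titrated compounds. Fixed, Hoechst-stained; gated GFP peak intensity by laser scanning cytometry, normalized to DMSO (0%) and 57.5 uM 5-azacytidine (100%).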

The target of experiment [2] is Aldehyde dehydrogenase, mitochondrial (Homo sapiens) (UniProt P05091). Kind of experiment: qHTS for Inhibitors of the Aldehyde Dehydrogenase Family (ALDH2) Primary screen (AID 2061308).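 Further: plate controls were vehicle for no effect and reference inhibitor for full effect; nearly all actives have a fitted effect of over 55% in size.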
Experiment [3] deals with Retinaldehyde dehydrogenase 3 (Homo sapiens) (UniProt P47895). Kind of experiment: qHTS for Inhibitors of the Aldehyde Dehydrogenase Family (ALDH1A3) Primary screen (AID 2061315).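 Further: plate controls were DMSO vehicle for no effect and reference inhibitor for full effect.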

Cellular tumor antigen p53 (Homo sapiens), sequence (P04637 whole entry, looked up): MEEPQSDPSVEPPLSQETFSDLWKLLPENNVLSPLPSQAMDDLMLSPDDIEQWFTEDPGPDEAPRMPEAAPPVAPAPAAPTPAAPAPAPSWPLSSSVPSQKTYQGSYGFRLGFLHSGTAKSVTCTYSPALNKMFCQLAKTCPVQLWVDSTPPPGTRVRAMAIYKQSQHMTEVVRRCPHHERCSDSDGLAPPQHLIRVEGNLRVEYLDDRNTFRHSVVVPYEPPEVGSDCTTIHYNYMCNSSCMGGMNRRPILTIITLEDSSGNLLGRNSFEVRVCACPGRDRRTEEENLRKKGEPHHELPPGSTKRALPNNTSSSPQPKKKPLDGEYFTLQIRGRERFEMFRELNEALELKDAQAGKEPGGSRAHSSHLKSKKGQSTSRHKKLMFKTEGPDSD

As for `O=C(Cn1c2ccccc2c2nc3n(c(=O)c21)CCS3)N1CCCC1`, the activation in experiment [1] was 5.67%. The Potency result in experiment [2] and in experiment [3] was “inactive” throughout.

Take `CCNC(=O)Nc1ccc(-c2nc3c(c(N4CCOCC4C)n2)CCN(C2COC2)C3)cc1` (centres undefined): the activation in experiment [1] is 12.4%. The Potency result in experiment [2] and in experiment [3] was “inactive” in each case.

For the compound `CC(C)C1(O[C@@H]2O[C@H](CO)[C@@H](O)[C@H](O)[C@H]2O)CC=C(CO)CC1` (some centres undefined), the activation in experiment [1] is 17.9%. Further, the Potency result in experiment [2] and in experiment [3] was “inactive” each time.

In the case of `C[C@H]1CC[C@@]2(OC1)O[C@H]1CC3C4CC=C5C[C@H](O)C[C@@H](O[C@@H]6O[C@@H](C)[C@H](O)[C@@H](O)[C@H]6O[C@@H]6O[C@@H](C)[C@H](O)[C@@H](O)[C@H]6O)[C@]5(C)C4CC[C@]3(C)[C@H]1[C@@H]2C` (some centres undefined), the activation in experiment [1] was -13.7%. In addition, the Potency result in experiment [2] and in experiment [3] was “inactive” throughout.

Consider `CC1=C2C[C@H]3O[C@@]3(C)CCC3O[C@@]3(C)C[C@@]2(O)OC1=O` (some centres undefined), for which the activation in experiment [1] was -2.29%. The Potency entry in experiment [2] and in experiment [3] was “inactive” throughout.

With `O=C(OCc1cccc(O)c1O[C@@H]1O[C@H](CO)[C@@H](O)[C@H](O)[C@H]1O)C1(O)C(=O)C2C=CC1C1C=CC(=O)C(O)(C(=O)OCc3cccc(O)c3O[C@@H]3O[C@H](CO)[C@@H](O)[C@H](O)[C@H]3O)C21` (some centres undefined), in experiment [1], the activation is -29.8%. Further, the Potency entry in experiment [2] and in experiment [3] was “inactive” in each case.

In the case of `Cn1nc(C(C)(C)C)cc1C(=O)N[C@@H](Cc1cccc(Cl)c1)C(=O)NCC#N`, in experiment [1], the activation was -7%. Besides, the Potency result in experiment [2] and in experiment [3] was “inactive” in each case.

As for `C/C(=C\C1CCC(C)C2CCC3(C)OC123)C(=O)O` (centres undefined), in experiment [1], the activation was 8.04%. In addition, the Potency entry in experiment [2] and in experiment [3] was “inactive” each time.

`COC(=O)C1=COC(OC2OC(CO)C(O)C(O)C2O)C2C(C)C(OC(C)=O)C(OC(=O)c3ccccc3)C12` (centres undefined): in experiment [1], the activation was -6.87%. Further, the Potency entry in experiment [2] and in experiment [3] was “inactive” each time.

With `CCc1cccc(CC)c1-n1c(C=C(C)C)c(C(=O)N2CCNCC2)cc(-c2nc(-c3ccc(C(F)(F)F)cc3)cs2)c1=O`, the activation in experiment [1] is 26.3%. The Potency entry in experiment [2] and in experiment [3] was “inactive” throughout.

`CC(C)c1cc2c(N3CCN(C4=NCC(C)(C)S4)CC3)ncnc2s1`: the activation in experiment [1] is 3.67%. Further, the Potency result in experiment [2] and in experiment [3] was “inactive” in each case.

Consider `O=C(O)CCc1cc2ccoc2cc1O[C@@H]1O[C@H](CO[C@@H]2OC[C@](O)(CO)[C@H]2O)[C@@H](O)[C@H](O)[C@H]1O`, for which the activation in experiment [1] was -11.5%. In addition, the Potency entry in experiment [2] and in experiment [3] was “inactive” in each case.

As to `C=CC(C)(CC/C=C(\C)C(=O)OC)OC1OC(COC(=O)CC(C)(O)CC(=O)O)C(O)C(O)C1O` (centres undefined), the activation in experiment [1] is -3.05%. Further, the Potency entry in experiment [2] and in experiment [3] was “inactive” each time.

Turning to `O=C(/C=C/c1ccc(O)cc1)O[C@@H]1C[C@@](O)(C(=O)O)C[C@@H](O)[C@@H]1O`, the activation in experiment [1] is 3.82%. Moreover, the Potency result in experiment [2] and in experiment [3] was “inactive” throughout.

As to `NC(=O)[C@H]1CCCCc2c1[nH]c1ccc(Cl)cc21`, the activation in experiment [1] is 15%. Further, the Potency result in experiment [2] and in experiment [3] was “inactive” throughout.

For the compound `Cc1sc2c(c1C)C(c1ccc(Cl)cc1)=N[C@H](CC(=O)NCCCCNC(=O)COc1cccc3c1C(=O)N([C@H]1CCC(=O)NC1=O)C3=O)c1nnc(C)n1-2`, the Potency in experiment [1] is 1.69 µM (active). Also, the Potency result in experiment [2] and in experiment [3] was “inactive” each time.

In the case of `CC(=O)OCCC(C)CCC1C(C)(O)CCC2C(C)(C)CCCC21C` (centres undefined), the activation in experiment [1] is 6.87%. Besides, the Potency entry in experiment [2] and in experiment [3] was “inactive” throughout.

Regarding `CC1=CC(=O)[C@@]2(C(C)C)C[C@@H]12`, in experiment [1], the activation is 17.7%. In addition, the Potency entry in experiment [2] and in experiment [3] was “inactive” in each case.

In the case of `C/C=C(\C)C(=O)O[C@@H]1CC2[C@@H](CC=C3C[C@@H](O[C@H]4C[C@H](OC)[C@H](O[C@H]5C[C@H](OC)[C@H](O[C@@H]6O[C@H](C)[C@@H](O[C@H]7C[C@H](OC)[C@H](O[C@@H]8O[C@H](CO)[C@@H](O)[C@H](O)[C@H]8O)[C@@H](C)O7)[C@H](OC)[C@H]6O)[C@@H](C)O5)[C@@H](C)O4)CC[C@@]32C)[C@@]2(O)CC[C@H](C(C)=O)[C@@]12C` (some centres undefined), the activation in experiment [1] is 9.92%. In addition, the activity change, negative = inhibition in experiment [2] was 12% [at 11.2 µM]; in experiment [3] it was 11% [at 11.2 µM].

Take `CC1=C(C)C(=O)OC(C(C)C2CCC3C4C5OC5C5(O)CC(OC6OC(CO)C(OC7OC(C)C(O)C(O)C7O)C(O)C6O)CC(O)C5(C)C4CCC23C)C1` (centres undefined): the activation in experiment [1] is 3.57%. Moreover, the Potency result in experiment [2] and in experiment [3] was “inactive” each time.

As for `C=C(C)[C@@H]1CC[C@]2(C)CC[C@]3(C)[C@H](CC[C@@H]4[C@@]5(C)CC[C@@H](O)C(C)(C)[C@@H]5CC[C@]43C)[C@@H]12`, in experiment [1], the activation is 17.6%. In addition, the Potency entry in experiment [2] and in experiment [3] was “inactive” throughout.

As for `Cc1cc2c(F)c(Oc3ncnn4cc(OCC(C)O)c(C)c34)ccc2[nH]1` (centres undefined), the activation in experiment [1] is -26.8%. Further, the Potency result in experiment [2] and in experiment [3] was “inactive” each time.

As for `C[C@H]1CC(=O)C2=C(C1)C(O)C(O)[C@@]1(O)[C@H]2C(=O)c2cccc(O)c2[C@@H]1O` (some centres undefined), in experiment [1], the activation was 3.05%. Besides, the Potency result in experiment [2] and in experiment [3] was “inactive” in each case.
